Records with an inconclusive call do not appear. Active and inactive are the calls of the source. How the source made its calls: active means hit-call score of the fitted dose curve at least 0.9, where 1 is the maximum; inconclusive means response in the unintended direction; inactive means score below 0.9.
experiment: Tanguay_ZF_120hpf_JAW_legacy: (Legacy) Oregon State University Tanguay Lab 120 Hour Post-fertilization zebrafish Assay for Jaw Malformation (AID 2283638)
Method in brief: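 Wild-type 5D embryos, chorion removed at 4 hpf, dosed singly from 6 hpf; 28C static, sealed, foil-covered, to 120 hpf. Endpoint: jaw defect yes/no (brightfield); mortality excludes scoring.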

Row | SMILES | outcome
1 | ClC(Cl)(Cl)c1ccccc1 | inactive
2 | Cc1ccc(O)cc1C | inactive
3 | CC(Cl)(Cl)C(=O)O | inactive
4 | Cc1cccc(N)c1 | inactive
5 | [N-]=[N+]=[N-] | inactive
6 | CC(C)(C)OOC(C)(C)C | inactive
7 | CCOc1ccc(C(C)(C)COCc2cccc(Oc3ccccc3)c2)cc1 | inactive
8 | CCOC(=O)c1ccccc1C(=O)OCC | inactive
9 | CCOP(=S)(Oc1ccc([N+](=O)[O-])cc1)c1ccccc1 (configuration not stated) | inactive
10 | Cc1ccc([N+](=O)[O-])cc1C | inactive
11 | Nc1cc2c3c(c1)C(c1ccccc1)=N[C@@H](NC(=O)c1cccnc1)C(=O)N3CC2 | inactive
12 | CC(C)(C)c1ccc(O)cc1 | inactive
13 | CCCCCCCc1ccc(O)cc1 | inactive
14 | CCCCN(CCCC)SN(C)C(=O)Oc1cccc2c1OC(C)(C)C2 | inactive
15 | CCCCN(CCCC)N=O | inactive
16 | CN(C)C(=O)Cl | inactive
17 | Nc1ccc(Cl)cc1 | inactive
